Among all 360,000 compounds or so, about 3,800 (1.1%) were called active. Many of the other results were omitted from the sample, so actives are more common in it than they were. A number with no mark means an inactive call.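 How the source made its calls: active means compounds causing at least 50% loss of cell viability in the single-dose screen, relative to plate controls; inactive means the rest.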

This assay can be described thus: TRAIL-exposed caspase-8 expressing cell killing – NB7+C8 cells, ATPlite luminescence, TRAIL sensitizer project, primary screen (AID 624354). The note with it: at 10 µM, active compounds read high. (Cellular ATP, detected with luciferase, serves as a proxy for viable cell number.)
In the case of `CC(=O)Nc1ccc(C(=O)NNC(=O)CCCCC(=O)NNC(=O)c2ccc(NC(C)=O)cc2)cc1`, the inhibition (viability loss, TRAIL sensitization) is -1.99%.

In the case of `O=C(NCCc1ccccn1)c1cc(-c2ccc(Cl)cc2)nc2ccccc12`, the inhibition (viability loss, TRAIL sensitization) is 7.97%.

Consider `COC(=O)c1cc(NS(=O)(=O)c2ccc3c(c2)c(=O)n(C)c(=O)n3C)cc(C(=O)OC)c1`, for which the inhibition (viability loss, TRAIL sensitization) is 15.9%.

In the case of `C=CCN(C(=O)Nc1ccc2c(c1)nc(C)n2C)c1ccccc1`, the inhibition (viability loss, TRAIL sensitization) was 14.6%.

For the molecule `CCN(CC)c1ccc(/C=N/Nc2nc(C)cc(C)n2)c(O)c1`, the inhibition (viability loss, TRAIL sensitization) is 51.5% (active).

Regarding `C=CCN(CC=C)C(=O)COC(=O)c1n[nH]c2ccccc12`, the inhibition (viability loss, TRAIL sensitization) was 9.77%.

As for `Cc1cc(=O)[nH]c(N/N=C/c2c(C)nn(-c3ccccc3Cl)c2Cl)n1`, the inhibition (viability loss, TRAIL sensitization) was -2.12%.

Consider `CC(=O)N1Cc2cc(C(=O)NCc3cccc(F)c3)nc(-c3cccc(C4=CCCCC4)c3)c2[C@H]1CCO`, for which the inhibition (viability loss, TRAIL sensitization) was 4.95%.

In the case of `COc1ccc(Oc2c(Cl)cnn(-c3ccccc3)c2=O)cc1`, the inhibition (viability loss, TRAIL sensitization) is 89.7% (active).

For `CCC(C(=O)Nc1c(C)cccc1C)n1c(-c2cc(C)cs2)nc2ccccc21` (stereo not given), the inhibition (viability loss, TRAIL sensitization) was 9.25%.

On to `Cc1nn(-c2ccccc2)nc1C(=O)OCC(=O)N1CCCCC1C` (stereo not given), for which the inhibition (viability loss, TRAIL sensitization) was 10.3%.

On to `Cc1ccc(NC(=O)CCOc2ccccc2)cc1S(=O)(=O)Nc1ccccc1Cl`, for which the inhibition (viability loss, TRAIL sensitization) was 5.58%.

For the molecule `COc1cccc(C(NC(C)=O)c2nc(-c3ccccc3OC)cs2)c1` (stereo not given), the inhibition (viability loss, TRAIL sensitization) was 2.76%.

Take `O=[N+]([O-])c1c(NCCO)cc(Sc2nc3ccccc3s2)c2nonc12`: the inhibition (viability loss, TRAIL sensitization) is 20.4%.

Turning to `CN(CC(=O)Nc1c(Cl)cccc1Cl)C(=O)c1ccncc1`, the inhibition (viability loss, TRAIL sensitization) is -1.41%.

On to `CN(C(=O)Nc1ccc(Cl)cc1)n1cnc2ccccc2c1=O`, for which the inhibition (viability loss, TRAIL sensitization) was 7.39%.

For the molecule `N#CCCN(C(=S)Nc1ccc(Cl)c(Cl)c1)C1CCCCC1`, the inhibition (viability loss, TRAIL sensitization) is -41.1%.

Turning to `CCc1ccc2oc(-c3ccc(N)cc3)nc2c1`, the inhibition (viability loss, TRAIL sensitization) is 74.9% (active).

`Cc1ccc(C)c(NC(=O)CSc2nc3c(oc4ccccc43)c(=O)n2-c2ccccc2)c1`: the inhibition (viability loss, TRAIL sensitization) was -5.26%.

As to `COCc1cc(=O)[nH]c2cc(NC(=O)C(F)(F)F)c(C)cc12`, the inhibition (viability loss, TRAIL sensitization) is 1.06%.

As to `COC(=O)[C@]12CCCCC=C1N(Cc1cccc3ccccc13)C(=O)[C@H](CC(=O)N1CCOCC1)C2`, the inhibition (viability loss, TRAIL sensitization) is -17.8%.

With `COc1ccc(OC)c(-n2nnnc2SCC(=O)Nc2cc(C)ccc2OC)c1`, the inhibition (viability loss, TRAIL sensitization) is -4.79%.

Regarding `CC(=O)OCC(C)n1c(=O)c2ccccc2n1C(C)=O` (stereo not given), the inhibition (viability loss, TRAIL sensitization) was -3.49%.

Consider `Cn1c(=NC(=O)c2ccco2)sc2cccc(F)c21`, for which the inhibition (viability loss, TRAIL sensitization) is 47.7%.

On to `CC(C)(C)OC(=O)C[C@@H]1C/C=C\C[C@@H](CC(=O)N[C@H](CO)Cc2ccccc2)C(=O)NC[C@@H](c2ccccc2)OC1=O`, for which the inhibition (viability loss, TRAIL sensitization) is 3.83%.

`CCN(CC(=O)Nc1c(F)cccc1F)C(=O)C1CCC1`: the inhibition (viability loss, TRAIL sensitization) is -2.6%.

For `N#Cc1ccc(OCc2nnc(-c3ccc([N+](=O)[O-])cc3)o2)cc1`, the inhibition (viability loss, TRAIL sensitization) is -1.32%.

Consider `O=C(Nc1nc2ccc([N+](=O)[O-])cc2s1)c1ccncc1`, for which the inhibition (viability loss, TRAIL sensitization) was 53.2% (active).

For `CCCC(=O)Nc1ccc(C(=O)N/N=C/c2ccc[nH]2)cc1`, the inhibition (viability loss, TRAIL sensitization) is 93.8% (active).

Consider `O=C(O)c1ccc(N/N=C/c2cn(-c3ccccc3)nc2-c2cccs2)cc1`, for which the inhibition (viability loss, TRAIL sensitization) was 76.2% (active).

For the molecule `C=CCCC(=O)N1C[C@H]2CON(C)[C@H]2C[C@H]1c1cccc(Nc2ccccc2)c1`, the inhibition (viability loss, TRAIL sensitization) is -0.674%.

In the case of `CC(C)Cn1c(N)c(C(=O)COC(=O)CN2C(=O)C3CC=CCC3C2=O)c(=O)n(C)c1=O` (stereo not given), the inhibition (viability loss, TRAIL sensitization) was 13.4%.

As for `COC(=O)c1ccc(COC(=O)c2cnc(Cl)c(Cl)c2)cc1`, the inhibition (viability loss, TRAIL sensitization) is 1.15%.

For the molecule `Cc1cccc(CS(=O)(=O)c2ncc(Cl)c(C(=O)Nc3ccc(F)cc3)n2)c1`, the inhibition (viability loss, TRAIL sensitization) was 36%.

In the case of `O=C(Nc1nnc(Cc2ccc(Cl)cc2)s1)c1ccncc1`, the inhibition (viability loss, TRAIL sensitization) was -4.66%.

In the case of `O=C(Nc1ccc(OC(F)(F)F)cc1)c1ccc2c(c1)no[n+]2[O-]`, the inhibition (viability loss, TRAIL sensitization) is 86.8% (active).

In the case of `Cc1cc([N+](=O)[O-])c(=O)[nH]c1C`, the inhibition (viability loss, TRAIL sensitization) is 16.2%.

In the case of `Nc1nc(NC(=O)/C=C/c2ccccc2)nn1-c1ccccc1`, the inhibition (viability loss, TRAIL sensitization) is 15%.

Take `COc1ccc(-c2noc(CNC(=O)C(C)Oc3ccccc3)n2)cc1` (stereo not given): the inhibition (viability loss, TRAIL sensitization) was -4.7%.

As to `Nc1nc2ncccn2c1-c1ccccc1`, the inhibition (viability loss, TRAIL sensitization) is -21.7%.

`NN=C(NN=Cc1ccccc1)c1ccccc1`: the inhibition (viability loss, TRAIL sensitization) was 12.4%.

As for `CCc1nc2ccc(C(=O)Nc3cccc(OC)c3)cn2c1N(CCC(C)C)CCN(C)C`, the inhibition (viability loss, TRAIL sensitization) is 15.5%.

With `Cn1c(=O)c2c(ncn2CC(COCc2ccccc2Cl)OCc2ccccc2Cl)n(C)c1=O` (stereo not given), the inhibition (viability loss, TRAIL sensitization) is -6.46%.

Consider `COc1cc(NC(=O)Nc2ccc(C)cc2)cc([N+](=O)[O-])c1`, for which the inhibition (viability loss, TRAIL sensitization) was 3.5%.

With `Cn1c(-c2ccco2)nc2cc3ccccc3cc21`, the inhibition (viability loss, TRAIL sensitization) was 89.4% (active).

Source of the values: PubChem BioAssay AID624354 (Sanford-Burnham Center for Chemical Genomics, 2012).
